According to the supplement of paper PMC10646978:
± gives the standard deviation.

How the values were obtained:
Conditions in all cases: modulator concentration 10 µM
[1] = tested on: RAW-Dual (murine macrophage reporter line); experiment: NF-kB reporter (SEAP) activity fold change vs agonist alone; higher = enhanced NF-kB activity
Method in brief: (§1)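 Compound reached 10 μM final in each well by pin transfer, onto RAW-Dual murine macrophage reporter cells seeded at 50 000 per well in 384-well plates. After 1 hour at 37 °C, the cells were stimulated overnight with a PRR agonist. SEAP in the supernatant was read with QUANTI-Blue at 620 nm absorbance for NF-κB, and Lucia luciferase was read with QUANTI-Luc luminescence for IRF. Each signal was turned into fold change against the mean agonist-only control on the same plate, and two replicate plates were averaged with propagated errors.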

[2] = tested on: RAW-Dual (murine macrophage reporter line); experiment: IRF reporter (Lucia luciferase) activity fold change vs agonist alone; higher = enhanced IRF activity
Method in brief: as §1

[3] = tested on: RAW-Dual (murine macrophage reporter line); experiment: viability score (confluency relative to resting cells, overnight) (fraction); higher = more viable, active = viable (0.7 or more)
Method in brief: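 RAW-Dual macrophages in 384-well plates were incubated overnight with compound, final concentration 10 μM. Confluency images from IncuCyte were processed in IncuCyte software into two masks covering all imaged wells. The viability score is each well's confluency relative to resting cells, and a compound met the cutoff when both masks exceeded 70% of resting cells.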

[4] = agonist: CpG ODN 1826 0.5 ug/mL

| Structure (SMILES) | NF-kB reporter [1, 4] | NF-kB reporter ([1]; agonist: LPS 0.1 ug/mL) | NF-kB reporter ([1]; agonist: MPLA […]) | IRF reporter ([2]; agonist: 3'3'-cGAMP 10 ug/mL) | IRF reporter ([2]; agonist: LPS 0.1 ug/mL) | IRF reporter ([2]; agonist: MPLA […]) | viability score [3] |
| --- | --- | --- | --- | --- | --- | --- | --- |
| O=C(NCCO)c1cc(C(=O)NCCO)cc(C(=O)NCCO)c1 | 0.964 ± 0.065 | 1.05 ± 0.064 | 0.923 ± 0.054 | 0.981 ± 0.043 | 1.36 ± 0.099 | 1.18 ± 0.29 | 1.01 (active) |
| COc1ccc(NC(=O)Cc2cn(Cc3ccccc3)c3ccccc23)cc1OC | 0.629 ± 0.035 | 1.2 ± 0.096 | 1.57 ± 0.13 | 0.701 ± 0.032 | 1.24 ± 0.27 | 1.39 ± 0.4 | 0.96 (active) |
| Clc1ccc2c(c1)C(N1CCNCC1)=Nc1ccccc1O2 | 0.996 ± 0.26 | 1.02 ± 0.066 | 0.969 ± 0.07 | 0.893 ± 0.03 | 1.2 ± 0.25 | 1.28 ± 0.13 | 0.637 (inactive) |
| Cc1cc(C)nc(SCCCCSc2nc(C)cc(C)n2)n1 | 1.03 ± 0.062 | 0.975 ± 0.14 | 0.944 ± 0.025 | 1.13 ± 0.14 | 0.979 ± 0.11 | 0.909 ± 0.21 | 0.996 (active) |
| CC1=NN(C(=O)OC(C)(C)C)C(O)(c2ccncc2)C1 (centres undefined) | 1.03 ± 0.084 | 1.01 ± 0.1 | 0.886 ± 0.084 | 0.979 ± 0.081 | 1.14 ± 0.14 | 1.22 ± 0.2 | 1.03 (active) |
| O=C(c1cc2ccccc2o1)N1CC(N2C(=O)CNC2=O)C1 | 1.17 ± 0.28 | 1.04 ± 0.081 | 1.06 ± 0.077 | 0.933 ± 0.038 | 1.12 ± 0.15 | 1.33 ± 0.13 | 0.989 (active) |
| Cc1nc2sccn2c(=O)c1CCN1CCC(=C(c2ccc(F)cc2)c2ccc(F)cc2)CC1 | 0.91 ± 0.1 | 1 ± 0.061 | 0.901 ± 0.053 | 0.92 ± 0.056 | 1.12 ± 0.18 | 1.01 ± 0.15 | 1 (active) |
| COc1ccc(OC)c(Nc2nc(-c3c(C)nc4ncccn34)cs2)c1 | 2.14 ± 0.18 | 1.35 ± 0.12 | 1.09 ± 0.083 | 0.3 ± 0.014 | 0.381 ± 0.035 | 0.361 ± 0.066 | 0.907 (active) |
| NCCCC[C@H](N[C@@H](CCc1ccccc1)C(=O)O)C(=O)N1CCC[C@H]1C(=O)O | 1.01 ± 0.076 | 0.997 ± 0.097 | 0.97 ± 0.033 | 1.26 ± 0.25 | 0.999 ± 0.049 | 1.07 ± 0.17 | 0.996 (active) |
| CCC(C)(C)C(=O)Nc1ccc(C(C)=O)cc1 | 0.962 ± 0.076 | 1.03 ± 0.068 | 0.953 ± 0.045 | 0.909 ± 0.13 | 1.02 ± 0.14 | 1.11 ± 0.22 | 1 (active) |
| C1=CC2CC1CC2CN1CCC(N2CCCCC2)CC1 (centres undefined) | 0.089 ± 0.0093 | 0.949 ± 0.072 | 1.26 ± 0.13 | 0.578 ± 0.038 | 1.69 ± 0.099 | 1.79 ± 0.17 | 0.989 (active) |
| CCN(CCO)CCCC(C)Nc1ccnc2cc(Cl)ccc12.O=S(=O)(O)O (centres undefined) | 0.877 ± 0.037 | 0.984 ± 0.08 | 1.44 ± 0.24 | 0.984 ± 0.049 | 1.08 ± 0.28 | 1.15 ± 0.42 | 1 (active) |
